{"source": "PubChem BioAssay (NCI)", "key": {"[1]": {"experiment": "NCI Yeast Anticancer Drug Screen. Data for the rad52 strain (AID 147);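 note: 0% = growth of vehicle-treated control cultures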", "settings": "S. cerevisiae rad52 mutant growth inhibition, active compounds read high", "method_in_brief": "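Inhibition of yeast growth, referenced to vehicle controls, was the measured output for a strain with defective DNA damage repair.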"}, "[2]": {"experiment": "NCI Yeast Anticancer Drug Screen. Data for the wt1 strain (AID 149);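 note: 0% = growth of vehicle-treated wt1 cultures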", "settings": "S. cerevisiae wt1 strain (SPY 50644) growth inhibition, active compounds read high", "method_in_brief": "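Using yeast strain wt1, compound-induced growth inhibition was determined against vehicle-treated cultures.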"}, "[3]": {"experiment": "NCI Yeast Anticancer Drug Screen. Data for the rad50EPP+ strain (AID 151);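 note: 0% = growth of vehicle-treated control cultures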", "settings": "S. cerevisiae rad50 mutant strain, active compounds read high", "method_in_brief": "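Genetically defined yeast (rad50EPP+, DNA damage repair alteration) is grown with compound, and inhibition of growth is expressed relative to vehicle-treated controls.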"}, "[4]": {"experiment": "NCI Yeast Anticancer Drug Screen. Data for the mgt1 strain (AID 153)", "settings": "S. cerevisiae mgt1 mutant growth inhibition, active compounds read high", "method_in_brief": "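In the mgt1 strain, test compounds were added and growth inhibition was determined relative to vehicle-treated controls.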"}, "[5]": {"experiment": "NCI Yeast Anticancer Drug Screen. Data for the rad50 strain (AID 155);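 note: 0% = growth of vehicle-only cultures of the same strain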", "settings": "S. cerevisiae rad50 strain growth inhibition, active compounds read high", "method_in_brief": "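Relative growth inhibition (compound vs vehicle) was measured in yeast with a defined repair-gene alteration.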"}, "[6]": {"experiment": "NCI Yeast Anticancer Drug Screen. Data for the mec2-1 strain (AID 157)", "settings": "S. cerevisiae mec2-1 strain, active compounds read high", "method_in_brief": "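Each compound was tested on mec2-1 yeast, a strain altered in DNA damage repair or cell cycle control. Growth inhibition is reported relative to vehicle.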"}, "[7]": {"experiment": "NCI Yeast Anticancer Drug Screen. Data for the rad14 strain (AID 159);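 note: 0% = growth of vehicle-treated control cultures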", "settings": "S. cerevisiae rad14 strain growth inhibition, active compounds read high", "method_in_brief": "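Screen for anticancer potential: a yeast strain altered in DNA damage repair is grown with compound, and reduced growth is quantified against vehicle controls.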"}, "[8]": {"experiment": "NCI Yeast Anticancer Drug Screen. Data for the CLN2oe strain (AID 163);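 note: 0% = growth of vehicle-only control cultures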", "settings": "S. cerevisiae CLN2oe strain, active compounds read high", "method_in_brief": "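First, the altered yeast strain was treated with each compound; second, its growth was measured; finally, inhibition was derived by comparison with vehicle controls.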"}, "[9]": {"experiment": "NCI Yeast Anticancer Drug Screen. Data for the cln2 rad14 strain (AID 165);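 note: 0% = growth equal to vehicle treated cultures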", "settings": "S. cerevisiae cln2 rad14 strain, active compounds read high", "method_in_brief": "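Test compounds were added to cln2 rad14 yeast cultures; inhibition of growth was then determined by comparison with vehicle treatment.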"}, "[10]": {"experiment": "NCI Yeast Anticancer Drug Screen. Data for the bub3 strain (AID 167)", "settings": "S. cerevisiae bub3 mutant strain, active compounds read high", "method_in_brief": "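Screening used yeast with an engineered genetic alteration affecting cell cycle control. Compound-exposed cultures were compared with vehicle cultures, and reduced growth was taken as inhibition.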"}, "[11]": {"experiment": "NCI Yeast Anticancer Drug Screen. Data for the wt2 strain (AID 169);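 note: 0% = growth of vehicle-treated yeast cultures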", "settings": "S. cerevisiae wt2 strain growth inhibition, active compounds read high", "method_in_brief": "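The panel's yeast strains carry defined changes in DNA repair or cell cycle genes. Each strain is grown with compound, and growth loss is scored relative to vehicle.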"}, "[12]": {"experiment": "NCI Yeast Anticancer Drug Screen. Data for the mlh1 strain (AID 171);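 note: 0% = growth of vehicle-treated control cultures of the same strain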", "settings": "S. cerevisiae mlh1 strain growth inhibition, active compounds read high", "method_in_brief": "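Inhibition values reflect reduced yeast growth in the presence of compound, referenced to vehicle controls, using a strain chosen for its alteration in DNA repair or cell cycle control.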"}, "[13]": {"experiment": "NCI Yeast Anticancer Drug Screen. Data for the sgs1 strain (AID 173);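 note: 0% = growth of vehicle-only control cultures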", "settings": "S. cerevisiae sgs1 mutant, active compounds read high", "method_in_brief": "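Vehicle-treated cultures served as reference for growth inhibition of a yeast strain altered in DNA damage repair or cell cycle control after compound exposure.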"}, "[14]": {"experiment": "NCI Yeast Anticancer Drug Screen. Data for the mlh1 rad18 strain (AID 175)", "settings": "S. cerevisiae mlh1 rad18 strain growth inhibition, active compounds read high", "method_in_brief": "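Inhibition values reflect reduced growth of mutant yeast versus vehicle-treated controls following compound exposure; the mutations affect DNA damage repair.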"}, "[15]": {"experiment": "NCI Yeast Anticancer Drug Screen. Data for the rad18 strain (AID 177)", "settings": "S. cerevisiae rad18 mutant growth inhibition, active compounds read high", "method_in_brief": "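Steps: expose repair-mutant yeast to compound; measure growth; express as inhibition relative to vehicle control.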"}, "[16]": {"settings": "at 5.0 µM (retest, dose inferred, filed as 0.5)"}, "[17]": {"settings": "at 50.0 µM (retest, dose inferred, filed as 5.0)"}}, "note": "This is part of a sample that, as a whole, favours compounds with a hit. Of some 79,000 tested, about 15% had one in any assay. A number with no mark means an inactive call. Activity calls are given as the source filed them. Cut-off read from the data, not from the text of the source: active = growth inhibition above about 70%; inactive = the rest."}
{"smiles": "CC1=NN(C(=O)CC(=O)NC(=O)/C=C\\c2ccccc2)C(=O)C1N=Nc1ccc([N+](=O)[O-])cc1", "note": "(stereo not given)", "values": [{"measurement": "growth inhibition", "setting": "[1]; at 1.2 µM", "value": -1, "unit": "%"}, {"measurement": "growth inhibition", "setting": "[1]; at 3.7 µM", "value": 3, "unit": "%"}, {"measurement": "growth inhibition", "setting": "[1]; at 11.0 µM", "value": 56, "unit": "%"}, {"measurement": "growth inhibition", "setting": "[1]; at 33.0 µM", "value": "75% (active)"}, {"measurement": "growth inhibition", "setting": "[1]; at 100.0 µM", "value": "72% (active)"}, {"measurement": "growth inhibition", "setting": "[2]; at 1.2 µM", "value": 2, "unit": "%"}, {"measurement": "growth inhibition", "setting": "[2]; at 3.7 µM", "value": 4, "unit": "%"}, {"measurement": "growth inhibition", "setting": "[2]; at 11.0 µM", "value": 20, "unit": "%"}, {"measurement": "growth inhibition", "setting": "[2]; at 33.0 µM", "value": 35, "unit": "%"}, {"measurement": "growth inhibition", "setting": "[2]; at 100.0 µM", "value": 34, "unit": "%"}, {"measurement": "growth inhibition", "setting": "[3]; at 1.2 µM", "value": 19, "unit": "%"}, {"measurement": "growth inhibition", "setting": "[3]; at 3.7 µM", "value": 42, "unit": "%"}, {"measurement": "growth inhibition", "setting": "[3]; at 11.0 µM", "value": 62, "unit": "%"}, {"measurement": "growth inhibition", "setting": "[3]; at 33.0 µM", "value": 64, "unit": "%"}, {"measurement": "growth inhibition", "setting": "[3]; at 100.0 µM", "value": 60, "unit": "%"}, {"measurement": "growth inhibition", "setting": "[4]; at 1.2 µM", "value": 1, "unit": "%"}, {"measurement": "growth inhibition", "setting": "[4]; at 3.7 µM", "value": 9, "unit": "%"}, {"measurement": "growth inhibition", "setting": "[4]; at 11.0 µM", "value": 32, "unit": "%"}, {"measurement": "growth inhibition", "setting": "[4]; at 33.0 µM", "value": 51, "unit": "%"}, {"measurement": "growth inhibition", "setting": "[4]; at 100.0 µM", "value": 55, "unit": "%"}, {"measurement": "growth inhibition", "setting": "[5]; at 1.2 µM", "value": -7, "unit": "%"}, {"measurement": "growth inhibition", "setting": "[5]; at 3.7 µM", "value": -10, "unit": "%"}, {"measurement": "growth inhibition", "setting": "[5]; [16]", "value": -1, "unit": "%"}, {"measurement": "growth inhibition", "setting": "[5]; at 11.0 µM", "value": 38, "unit": "%"}, {"measurement": "growth inhibition", "setting": "[5]; at 33.0 µM", "value": "73% (active)"}, {"measurement": "growth inhibition", "setting": "[5]; [17]", "value": "87% (active)"}, {"measurement": "growth inhibition", "setting": "[5]; at 50.0 µM", "value": 59.1, "unit": "%"}, {"measurement": "growth inhibition", "setting": "[5]; at 100.0 µM", "value": "71% (active)"}, {"measurement": "growth inhibition", "setting": "[6]; at 1.2 µM", "value": 3, "unit": "%"}, {"measurement": "growth inhibition", "setting": "[6]; at 3.7 µM", "value": 8, "unit": "%"}, {"measurement": "growth inhibition", "setting": "[6]; [16]", "value": -13, "unit": "%"}, {"measurement": "growth inhibition", "setting": "[6]; at 11.0 µM", "value": 26, "unit": "%"}, {"measurement": "growth inhibition", "setting": "[6]; at 33.0 µM", "value": 49, "unit": "%"}, {"measurement": "growth inhibition", "setting": "[6]; [17]", "value": 35, "unit": "%"}, {"measurement": "growth inhibition", "setting": "[6]; at 50.0 µM", "value": "77.5% (active)"}, {"measurement": "growth inhibition", "setting": "[6]; at 100.0 µM", "value": 43, "unit": "%"}, {"measurement": "growth inhibition", "setting": "[7]; at 1.2 µM", "value": 1, "unit": "%"}, {"measurement": "growth inhibition", "setting": "[7]; at 3.7 µM", "value": 5, "unit": "%"}, {"measurement": "growth inhibition", "setting": "[7]; at 11.0 µM", "value": 21, "unit": "%"}, {"measurement": "growth inhibition", "setting": "[7]; at 33.0 µM", "value": 41, "unit": "%"}, {"measurement": "growth inhibition", "setting": "[7]; at 100.0 µM", "value": 46, "unit": "%"}, {"measurement": "growth inhibition", "setting": "[8]; at 1.2 µM", "value": 6, "unit": "%"}, {"measurement": "growth inhibition", "setting": "[8]; at 3.7 µM", "value": 9, "unit": "%"}, {"measurement": "growth inhibition", "setting": "[8]; at 11.0 µM", "value": 20, "unit": "%"}, {"measurement": "growth inhibition", "setting": "[8]; at 33.0 µM", "value": 34, "unit": "%"}, {"measurement": "growth inhibition", "setting": "[8]; at 100.0 µM", "value": 37, "unit": "%"}, {"measurement": "growth inhibition", "setting": "[9]; [16]", "value": 43, "unit": "%"}, {"measurement": "growth inhibition", "setting": "[9]; [17]", "value": 49, "unit": "%"}, {"measurement": "growth inhibition", "setting": "[9]; at 50.0 µM", "value": 51.2, "unit": "%"}, {"measurement": "growth inhibition", "setting": "[10]; at 1.2 µM", "value": -1, "unit": "%"}, {"measurement": "growth inhibition", "setting": "[10]; at 3.7 µM", "value": 4, "unit": "%"}, {"measurement": "growth inhibition", "setting": "[10]; [16]", "value": -4, "unit": "%"}, {"measurement": "growth inhibition", "setting": "[10]; at 11.0 µM", "value": 30, "unit": "%"}, {"measurement": "growth inhibition", "setting": "[10]; at 33.0 µM", "value": 57, "unit": "%"}, {"measurement": "growth inhibition", "setting": "[10]; [17]", "value": 51, "unit": "%"}, {"measurement": "growth inhibition", "setting": "[10]; at 50.0 µM", "value": "79.5% (active)"}, {"measurement": "growth inhibition", "setting": "[10]; at 100.0 µM", "value": 58, "unit": "%"}, {"measurement": "growth inhibition", "setting": "[11]; at 1.2 µM", "value": 0, "unit": "%"}, {"measurement": "growth inhibition", "setting": "[11]; at 3.7 µM", "value": 7, "unit": "%"}, {"measurement": "growth inhibition", "setting": "[11]; at 11.0 µM", "value": 39, "unit": "%"}, {"measurement": "growth inhibition", "setting": "[11]; at 33.0 µM", "value": 64, "unit": "%"}, {"measurement": "growth inhibition", "setting": "[11]; at 100.0 µM", "value": 61, "unit": "%"}, {"measurement": "growth inhibition", "setting": "[12]; at 1.2 µM", "value": 0, "unit": "%"}, {"measurement": "growth inhibition", "setting": "[12]; at 3.7 µM", "value": 10, "unit": "%"}, {"measurement": "growth inhibition", "setting": "[12]; at 11.0 µM", "value": 37, "unit": "%"}, {"measurement": "growth inhibition", "setting": "[12]; at 33.0 µM", "value": 68, "unit": "%"}, {"measurement": "growth inhibition", "setting": "[12]; at 100.0 µM", "value": 69, "unit": "%"}, {"measurement": "growth inhibition", "setting": "[13]; at 1.2 µM", "value": 2, "unit": "%"}, {"measurement": "growth inhibition", "setting": "[13]; at 3.7 µM", "value": 16, "unit": "%"}, {"measurement": "growth inhibition", "setting": "[13]; at 11.0 µM", "value": 61, "unit": "%"}, {"measurement": "growth inhibition", "setting": "[13]; at 33.0 µM", "value": "77% (active)"}, {"measurement": "growth inhibition", "setting": "[13]; at 100.0 µM", "value": "74% (active)"}, {"measurement": "growth inhibition", "setting": "[14]; [16]", "value": -3, "unit": "%"}, {"measurement": "growth inhibition", "setting": "[14]; [17]", "value": 65, "unit": "%"}, {"measurement": "growth inhibition", "setting": "[14]; at 50.0 µM", "value": "76.6% (active)"}, {"measurement": "growth inhibition", "setting": "[15]; at 1.2 µM", "value": -8, "unit": "%"}, {"measurement": "growth inhibition", "setting": "[15]; at 3.7 µM", "value": 4, "unit": "%"}, {"measurement": "growth inhibition", "setting": "[15]; at 11.0 µM", "value": "77% (active)"}, {"measurement": "growth inhibition", "setting": "[15]; at 33.0 µM", "value": "83% (active)"}, {"measurement": "growth inhibition", "setting": "[15]; at 100.0 µM", "value": "82% (active)"}]}
